This passage reports growth results from PubChem BioAssay (NCI).

Experiment in all cases: NCI-60 one-dose screen, 48 h (100 = growth as untreated, 0 = no growth, -100 = all killed)
Common to all, as to conditions: 10 µM

For experiment [1], the system named is HT29 colon.
Experiment [2] has as its system SNB-75 CNS.
Experiment [3] deals with SNB-19 CNS.
For experiment [4], the system named is U251 CNS.
For experiment [5], the system named is PC-3 prostate.
For experiment [6], the system named is SK-MEL-5 melanoma.
For experiment [7], the system named is UACC-62 melanoma.
Experiment [8] relates to LOX IMVI melanoma.
Experiment [9] relates to SK-MEL-28 melanoma.
For experiment [10], the system named is SK-MEL-2 melanoma.
Experiment [11] concerns EKVX NSCLC.
The subject of experiment [12] is SN12C renal.
The test system of experiment [13] is TK-10 renal.
The test system of experiment [14] is ACHN renal.
Experiment [15] concerns CAKI-1 renal.
Experiment [16] has as its system A498 renal.
For experiment [17], the system named is CCRF-CEM leukemia.
In experiment [18] the test system is MOLT-4 leukemia.
Experiment [19] concerns SR leukemia.
Experiment [20] deals with UO-31 renal.

The panel holds about 83,000 compounds, 20% with a hit somewhere; the sample as a whole holds those more often.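 In brief: 96-well plates, 48 h treatment, single concentration, percent growth endpoint.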 Unmarked numbers belong to inactive results. Activity calls are given as the source filed them. The calls were made as follows: active = growth percent below 10; inactive = the rest.

As for `CC1(C)OC2=C(CC1Br)C(=O)C(=O)c1ccccc12` (stereo not drawn), the growth is -11.7% (active) in experiment [1]; 11.1% in experiment [2]; -19% (active) in experiment [3]; -73.7% (active) in experiment [4]; -16.8% (active) in experiment [5]; -99.7% (active) in experiment [6]. The growth in experiment [7] is -78.9% (active); in [8], -77.3% (active); in experiment [9], -94% (active); in experiment [10] it was -42.9% (active); in experiment [11] it was -40.1% (active); in [12], -75.4% (active). Besides, the growth in [13] was -22.6% (active); in experiment [14], -91.7% (active); in experiment [15], -62.2% (active); in experiment [16], 101%; in [17], -23.1% (active); in experiment [18], -25.6% (active). Besides, the growth in experiment [19] is 15.9%.

As for `O=C(Nc1ccc(Cl)c([N+](=O)[O-])c1)Nc1nc2ccccc2s1`, the growth in [1] was 87.3%; in experiment [2] it was 94.2%; in experiment [3] it was 84.2%; in experiment [4] it was 84%; in experiment [5], 49.9%; in experiment [6], 74.3%. Moreover, the growth is 70% in experiment [7]; 91.4% in experiment [8]; 98.8% in experiment [9]; 102% in experiment [10]; 76.3% in experiment [11]; 65.1% in experiment [12]. In addition, the growth in [20] is 83.8%; in [13] it was 112%; in experiment [14], 81.8%; in experiment [16] it was 85.7%; in experiment [17], 49.2%; in experiment [18], 79.7%. Moreover, the growth in [19] is 113%.

With `O=[N+]([O-])c1cccc(N=Cc2ccc3c(c2)OCO3)c1`, the growth in experiment [1] was 105%; in experiment [2] it was 96.7%; in [3], 130%; in experiment [4], 97.1%; in experiment [5] it was 106%; in experiment [6], 111%. For the same compound, the growth in [7] is 105%; in experiment [8], 91.4%; in experiment [9], 117%; in [10] it was 98.1%; in experiment [11], 104%; in experiment [12] it was 101%. Besides, the growth is 76.7% in [20]; 106% in [13]; 98.3% in [15]; 118% in experiment [16]; 97% in experiment [17]; 89.7% in experiment [18]. For the same compound, the growth in [19] was 102%.

Turning to `CC(C)=NNc1ncnc2c1ncn2C1OC(CO)C(O)C1O` (stereo not drawn), the growth in experiment [1] is 18.1%; in experiment [2] it was 32.1%; in experiment [3] it was 42.5%; in experiment [4], 29.1%; in experiment [5], 17.7%; in experiment [6], 20.5%. The growth was 34.7% in experiment [7]; 7.06% (active) in experiment [8]; 54.7% in [9]; 41.4% in experiment [10]; 43.7% in experiment [11]; 20.5% in experiment [12]. For the same compound, the growth is -3.29% (active) in experiment [20]; 57.5% in experiment [13]; -19% (active) in experiment [15]; 35.9% in experiment [17]; 56.4% in [18]; 14.4% in experiment [19].

Take `COc1cc(OC)cc(-c2cncn2-c2ccc(-c3nc4cc(OC)cc(OC)c4s3)cc2)c1`: the growth in [1] is 36.4%; in [2], 60.9%; in experiment [3], 63.6%; in experiment [4], 40.8%; in experiment [5], 34.1%; in [6], 39.5%. The growth in [7] is 58.8%; in experiment [8], 51.4%; in experiment [9], 82.7%; in experiment [10], 81.1%; in [11], 51.3%; in [12], 80.4%. Moreover, the growth in experiment [20] is 49.5%; in experiment [14], 67.4%; in [15], 29%; in [17], 21.6%; in [18], 44.3%; in [19] it was 35.5%.

Consider `N#Cc1cc(-c2cc3ccccc3o2)oc1N`, for which the growth in experiment [1] is 7.97% (active); in experiment [2], 24.4%; in experiment [3], 24.5%; in [4], 3.63% (active); in [5] it was -24.5% (active); in experiment [6], -86.7% (active). The growth was 29.2% in experiment [7]; 3.98% (active) in [8]; 41.2% in [9]; 10.2% in experiment [10]; -26.4% (active) in [11]; 8.73% (active) in [12]. Besides, the growth in experiment [13] is 11.9%; in experiment [14], 1.36% (active); in experiment [15] it was -10.4% (active); in experiment [17], -29.6% (active); in experiment [18], -12.4% (active); in experiment [19], -23.5% (active).

In the case of `O=C(Nc1nc2ccccc2s1)Nc1ccc([N+](=O)[O-])cc1Cl`, the growth in experiment [1] was 55.8%; in experiment [2], 16.8%; in [3], 111%; in [4] it was 32.6%; in experiment [5], 52%; in experiment [6], 98.5%. The growth in [7] was 67.1%; in [8] it was 12.7%; in experiment [9], 68.5%; in experiment [10] it was 111%; in experiment [11], 90.4%; in [12] it was 78.8%. Moreover, the growth in experiment [20] is 26.8%; in experiment [13] it was 57%; in experiment [14], 88%; in experiment [16], 106%; in [17], 57.7%; in experiment [18], 91.1%. Moreover, in experiment [19], the growth is 48.3%.

For the compound `Cc1cs/c(=N\NC(=O)c2cc(-c3cc4ccccc4o3)nn2-c2ccccc2)n1-c1ccccc1`, the growth was 93.6% in experiment [1]; 89.7% in [2]; 92.8% in [3]; 87.6% in experiment [4]; 114% in experiment [5]; 42.5% in [6]. Also, the growth in experiment [7] is 79.6%; in experiment [8], 82.7%; in experiment [9], 102%; in [10] it was 91.6%; in experiment [11] it was 72.4%; in experiment [12] it was 96.7%. Moreover, the growth in experiment [13] is 121%; in experiment [14] it was 88.7%; in experiment [15], 100%; in experiment [17] it was 75.7%; in [18], 75%; in [19] it was 76.9%.
